The record followed here is PubChem BioAssay AID1445 (SRMLSC, 2008).

Structures are written as SMILES. The whole screen tested about 220,000 compounds, of which about 910 (0.41%) were called active.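 How the source made its calls: active means primary inhibition above the hit cutoff, then over 50% inhibition at one or more dose response concentrations (cut at about 23% in these data, passing the limit was not always enough); inconclusive means conflicting primary data, or primary hits not chosen for dose response; inactive means low primary inhibition, or under 50% at every dose.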 The full list was thinned out, with actives kept by preference. Potency and affinity values are given separately.

In the experiment the target is Aminopeptidase N (Plasmodium falciparum (isolate 3D7)) (UniProt O96935). Kind of experiment: P. falciparum M1AAP inhibitors, biochemical, fluorogenic H-Leu-NHMec substrate, 1536-well (AID 1445).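 Further: plate controls were DMSO full reaction for no effect and no enzyme background for full effect.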 Particulars: recombinant M1AAP, H-Leu-NHMec fluorogenic kinetic assay; at 30 µM, active compounds read high unless noted.
Sequence of Aminopeptidase N (Plasmodium falciparum (isolate 3D7)) (O96935 whole entry, looked up): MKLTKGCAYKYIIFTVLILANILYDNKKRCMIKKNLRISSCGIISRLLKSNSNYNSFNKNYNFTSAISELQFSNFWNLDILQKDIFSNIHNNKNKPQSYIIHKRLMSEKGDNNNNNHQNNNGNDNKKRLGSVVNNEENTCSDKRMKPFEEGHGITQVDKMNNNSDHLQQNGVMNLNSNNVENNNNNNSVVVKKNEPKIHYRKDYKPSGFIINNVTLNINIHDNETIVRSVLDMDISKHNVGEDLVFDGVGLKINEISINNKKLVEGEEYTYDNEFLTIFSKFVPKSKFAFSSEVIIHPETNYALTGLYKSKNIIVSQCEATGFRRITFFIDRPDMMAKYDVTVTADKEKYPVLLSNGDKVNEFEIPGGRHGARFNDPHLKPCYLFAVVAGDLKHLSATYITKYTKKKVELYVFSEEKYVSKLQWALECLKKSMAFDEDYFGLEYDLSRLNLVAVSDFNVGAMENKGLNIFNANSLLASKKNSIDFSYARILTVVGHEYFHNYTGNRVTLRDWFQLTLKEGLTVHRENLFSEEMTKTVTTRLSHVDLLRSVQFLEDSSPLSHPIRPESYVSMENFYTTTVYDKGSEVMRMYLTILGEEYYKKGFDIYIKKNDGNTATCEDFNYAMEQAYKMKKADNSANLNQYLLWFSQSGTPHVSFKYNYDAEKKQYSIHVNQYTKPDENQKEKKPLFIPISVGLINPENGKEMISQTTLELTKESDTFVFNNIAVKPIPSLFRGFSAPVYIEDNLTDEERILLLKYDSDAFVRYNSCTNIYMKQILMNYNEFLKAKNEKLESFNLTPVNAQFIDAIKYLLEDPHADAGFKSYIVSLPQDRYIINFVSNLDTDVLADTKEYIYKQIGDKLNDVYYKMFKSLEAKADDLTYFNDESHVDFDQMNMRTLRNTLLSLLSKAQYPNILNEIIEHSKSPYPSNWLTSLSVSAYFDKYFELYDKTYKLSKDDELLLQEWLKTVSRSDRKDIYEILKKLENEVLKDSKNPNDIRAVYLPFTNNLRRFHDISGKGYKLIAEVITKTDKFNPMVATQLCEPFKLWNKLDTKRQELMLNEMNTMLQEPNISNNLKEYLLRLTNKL
`COc1ccc(S(=O)(=O)N2CCC(C(=O)NCCc3ccccc3)CC2)cc1OC`: the inhibition was -1.88% (inactive).
On to `CCc1ccc(OCC(=O)NC(NC(=S)Nc2ccc(C)cc2C)C(Cl)(Cl)Cl)cc1` (configuration not stated), for which the inhibition is 1.79% (inactive).
`O=C(/C=C/c1ccc(S(=O)(=O)N2CCOCC2)cc1)NCc1ccc(Cl)cc1`: the inhibition is -0.73% (inactive).
For `C=CCn1c(=NC(=O)CC)n(C)c2ccccc21`, the inhibition was 0.56% (inactive).
To `COc1cc(OC)c(NS(=O)(=O)c2cc(C(=O)OC(C)C(=O)NC3CC3)c(Cl)cc2Cl)cc1Cl` (configuration not stated) belongs 10% (inactive).
For the molecule `Cc1ccc(NC(=O)NCc2ccc3c(c2)OCO3)cc1C`, the inhibition is 0.33% (inactive).
With `CCCCn1nnnc1NCc1cccnc1`, the inhibition was 4.66% (inactive).
As for `COC(=O)C1=C(N)Oc2cc(C)n(CC3CCCO3)c(=O)c2C1c1ccc(Cl)cc1` (configuration not stated), the figure is 10.9% (inactive).
In the case of `COc1ccc(OC)c(C(=O)c2c(C)oc3cc([N+](=O)[O-])c(O)c([N+](=O)[O-])c23)c1`, the inhibition was 7.96% (inactive).
For the molecule `Cc1c(Cc2ccccc2)c(=O)oc2cc(O)ccc12`, the inhibition is 22.2% (inactive).
As to `CN(C)CCCNC(=O)c1ccc(Cl)c(S(=O)(=O)N(C)c2ccccc2)c1`, the inhibition was 7.27% (inactive).
To `Cc1occc1C(=O)NNC(=O)c1ccccc1Br` belongs -1.69% (inactive).
Take `Cc1cc(C2=CC(C)(c3cc(C)oc3C)Nc3nc(C(F)(F)F)nn32)c(C)o1` (configuration not stated): the inhibition was 6.98% (inactive).
As to `CCNS(=O)(=O)c1ccc(NC(=O)CC(C)c2ccccc2)cc1` (configuration not stated), the inhibition was 1.21% (inactive).
Take `NS(=O)(=O)c1ccc(N2N=C(c3ccccc3)CC2c2ccccc2)cc1` (configuration not stated): the inhibition is 19.1% (inactive).
With `CCOC(=O)c1c(C)c2c(n1C)CCC/C2=N\O`, the inhibition is 5.95% (inactive).
Take `C=CCOc1ccc2ccccc2c1CNc1ncn[nH]1`: the inhibition is 0.63% (inactive).
As for `COC(=O)C(C(C)=O)C1=C/C(=N\S(=O)(=O)c2ccc(C)cc2)c2ccccc2C1=O` (configuration not stated), the inhibition is 12.9% (inactive).
Regarding `CCn1c(O)c(/C=N/N=C2CCCCC2)c2cc(C3=NNC(=O)CC3)ccc21`, the inhibition is 4.81% (inactive).
As to `COC(=O)Cc1cc(=O)oc2cc(OC)ccc12`, the inhibition is 1.65% (inactive).
As for `CN(C1CCCCC1)S(=O)(=O)c1ccccc1`, the inhibition is -1.57% (inactive).
For the molecule `CN(C)CCCNc1oc(-c2ccccc2)nc1C#N`, the inhibition is 5.83% (inactive).
As for `CCC(C)(C)C1CCc2c(sc(NC(=O)c3cccs3)c2C(N)=O)C1` (configuration not stated), the inhibition was -0.66% (inactive).
On to `Cc1cc(C)nc(NS(=O)(=O)c2ccc(N3C(=O)c4ccccc4C3=O)cc2)n1`, for which the inhibition was 0.35% (inactive).
To `COc1ccc(S(=O)(=O)Nc2cc(Sc3ncn[nH]3)c(O)c3ccccc23)cc1` belongs 24.3% (active); to `O=C(NCc1ccccn1)C1C2C=CC(C2)C1C(=O)Nc1ccc(F)cc1` (configuration not stated), 18.1% (inactive).
Regarding `CC(=O)c1cccc(NC(=O)N2CCCc3ccccc32)c1`, the inhibition is 7.74% (inactive).
For the molecule `COc1ccc(OC)c2sc(NC(=O)c3ccc(S(=O)(=O)N(C)C)cc3)nc12`, the inhibition was 23.5% (active).
On to `O=C(Nc1nc2ccccc2[nH]1)c1ccc(Br)o1`, for which the inhibition was 0.56% (inactive).
As to `COCc1[nH]nc2c1C(c1ccsc1)C(C#N)=C(N)O2` (configuration not stated), the inhibition is 1.23% (inactive).
`COc1ccc2cc3cc(C(=O)NCC4COc5ccccc5O4)oc3nc2c1` (configuration not stated): the inhibition is 3.66% (inactive).
Regarding `CCOC(=O)N1CCN(C(=O)CCl)CC1`, the inhibition was 2.94% (inactive).
As for `CS(=O)(=O)C1=NSC2=NC(=O)/C(=C\c3cccn3-c3ccccc3Cl)C(=N)N21`, the figure is 12.3% (inactive); as for `O=C(O)c1ccc(Nc2nc(-c3cccnc3)nc3ccccc23)cc1`, 10.8% (inactive).
As for `CCn1c(O)c(N=NC(=O)Cn2ccc(C(F)(F)F)n2)c2ccccc21`, the inhibition was 5.05% (inactive).
Regarding `Cc1c(CCC(=O)O)c(=O)oc2cc(O)ccc12`, the inhibition is 18.6% (inactive).
Consider `CC(C)OC(=O)CSc1ncnc2c1cnn2Cc1ccccc1`, for which the inhibition is 0.69% (inactive).
For the molecule `Cc1cc2c(C)c(C)c(=O)[nH]c2cc1N`, the inhibition was 25.2% (active).
As for `Cc1ccccc1CS(=O)(=O)Cc1ccc(C(=O)NCc2ccccn2)o1`, the figure is 11.9% (inactive); as for `COCc1cc(C)nc(OCC(=O)N/N=C/c2ccc(O)cc2O)c1C#N`, -7.94% (inactive).
Consider `COc1ccc(OC)c2sc(NC(=O)c3ccc(S(=O)(=O)N4CCOCC4)cc3)nc12`, for which the inhibition is -1.73% (inactive).
For `Cc1cccn2c(=O)c3cc(C(=O)NCc4ccco4)c(=N)n(C(C)C)c3nc12`, the inhibition is 18.3% (inactive).
As for `N=C1/C(=C/c2coc3ccccc3c2=O)C(=O)N=C2SC(c3ccco3)=NN12`, the figure is 18.6% (inactive); as for `Cc1nc(-c2cccc(NS(=O)(=O)c3ccccc3)c2)cs1`, 12.7% (inactive); as for `COc1ccc(-n2nnnc2SCC(=O)N2CCCC2)cc1OC`, 0.63% (inactive).
To `O=c1c(-c2ccc3c(c2)OCCO3)c(C(F)(F)F)oc2cc(O)cc(O)c12` belongs 24.6% (active); to `O=c1cc(/N=C/c2coc3cc(Br)ccc3c2=O)[nH]c(=S)[nH]1`, 18.8% (inactive); to `Cc1ccc(C(=O)Nc2ccccc2-c2ccccc2)o1`, 5.46% (inactive).
With `Cc1ccc2nc(-c3ccc(SCC(=O)N4CCc5ccccc54)nc3)[nH]c2c1`, the inhibition was 4.65% (inactive).
Consider `COc1cccc(-c2nnc(SCN3C(=O)c4ccccc4C3=O)n2C)c1`, for which the inhibition was -1.36% (inactive).
As to `COc1cc(/C=C2\SC(=S)N(C(C(=O)O)c3ccccc3)C2=O)cc(OC)c1OC` (configuration not stated), the inhibition was 18.4% (inactive).
`Clc1ccc(-c2nc(-c3cc4cc(Cl)ccc4o3)cs2)cc1`: the inhibition is 2.11% (inactive).
Consider `COc1ccc(OCCSc2nnc(CC(=O)Nc3cccc(Cl)c3Cl)n2C)cc1`, for which the inhibition is 23.6% (active).
For the molecule `CN(C)S(=O)(=O)c1ccc(C(=O)OCCn2cnc3c2c(=O)n(C)c(=O)n3C)cc1`, the inhibition was -2.31% (inactive).
Take `COc1ccc(N2CCN(C(=O)CN3C(=O)C4CC=CCC4C3=O)CC2)cc1` (configuration not stated): the inhibition is -0.46% (inactive).
To `Cc1ccc(C)c2c1cc(C)c1nnc(SCC(=O)N3CCCc4ccccc43)n12` belongs 3.01% (inactive); to `COCCCNCCOCCOc1c(OC)cccc1OC`, -5.39% (inactive); to `O=C(O)c1ccccc1C(=O)c1ccc(Sc2ccc(Cl)cc2)c([N+](=O)[O-])c1`, 17.6% (inactive).
Take `Cc1ccccc1CS(=O)(=O)c1cn(CC(=O)N2CCC(C)CC2)c2ccccc12`: the inhibition was 9.75% (inactive).
Consider `C=CCC(=O)N1CCCC(CCC(=O)NCc2ccccc2F)C1` (configuration not stated), for which the inhibition is 9.17% (inactive).
As for `Cc1cccc(NC(=O)N2CCCC2C(=O)Nc2ccccc2)c1` (configuration not stated), the figure is 13.2% (inactive); as for `Cc1c(O)ccc2c3c(c(=O)oc12)CCCC3`, 20.9% (inactive).
In the case of `Cc1cnc(C(=O)Nc2cccc3cccnc23)cn1`, the inhibition is 24.3% (active).
With `Nc1c(C(=O)N2CCOCC2)sc(=S)n1-c1ccccc1`, the inhibition is 24.9% (active).
On to `O=C(CSc1nnc(NC2CCCCC2)s1)Nc1ccc(N2CCOCC2)cc1`, for which the inhibition was 0.83% (inactive).
To `CCOC(=O)c1sc2nc(C(C)C)c3c(c2c1N)CC(C)(C)OC3` belongs 22.1% (inactive); to `CCCCNC(=S)NNC(=O)CCn1cc(C)cn1`, 4.21% (inactive); to `C=CCn1c(C(CC)CC(C)(C)O)n[nH]c1=S` (configuration not stated), -5.97% (inactive).
Consider `CSc1nc2c(c(=O)n1C)SC(C)C2` (configuration not stated), for which the inhibition was 1.34% (inactive).
Consider `O=C(NCc1cccnc1)C(=O)NCC(c1ccco1)N1CCOCC1` (configuration not stated), for which the inhibition is 11.1% (inactive).
As for `C=CCN(CC=C)S(=O)(=O)c1ccc(NC(=S)NC(=O)/C=C/c2ccccc2)cc1`, the figure is 9.4% (inactive); as for `COCC(=O)Nc1cc(C(=O)NCCc2ccccc2)ccc1Cl`, -6.24% (inactive); as for `COc1cc(OC)c2c(C)cc(=O)oc2c1C(CCN1CCN(c2ccccc2)CC1)c1ccc2c(c1)OCO2` (configuration not stated), 1.4% (inactive).
For the molecule `CCOc1c(Br)cc(C(N)=O)cc1OC`, the inhibition was 2.69% (inactive).
In the case of `C[C@H](NC(=O)c1nc[nH]c1C(=O)N[C@@H](Cc1ccccc1)C(=O)OC(C)(C)C)c1ccccc1`, the inhibition is -12.4% (inactive).
Turning to `O=C(CC(Cc1ccccc1)c1ccco1)NC1CCCCC1` (configuration not stated), the inhibition is 3.48% (inactive).
As for `O=C(CSc1nnc(Cc2ccccc2)n1C1CCCCC1)N1CCOCC1`, the figure is 4.89% (inactive).
To `CN(C)C(=O)CN1C(=O)C2CCCCN2C(=O)c2ccccc21` (configuration not stated) belongs 8.25% (inactive); to `Clc1cccc(-c2ccc(CNCCCN3CCOCC3)o2)c1`, 2.45% (inactive); to `Cc1occc1C(=O)NCCCc1ccccc1`, 0.03% (inactive).
Consider `CC1(C)CC(=O)c2sc(NS(=O)(=O)c3ccc(F)cc3)nc2C1`, for which the inhibition is 5.81% (inactive).
With `CCc1ccc2[nH]c(=O)c(CN(Cc3ccccc3)Cc3nnnn3Cc3ccco3)cc2c1`, the inhibition was 13.2% (inactive).
As to `COc1cc(/C=C2\SC(=O)N(Cc3ccc(Cl)cc3)C2=O)cc([N+](=O)[O-])c1O`, the inhibition is 29.4% (inactive).
Take `CC(=O)c1ccc(NC(=O)c2ccc3nc(-c4ccco4)c(-c4ccco4)nc3c2)cc1`: the inhibition is 10.9% (inactive).
For the molecule `Cc1ccc2[nH]c(=O)c(CN(Cc3ccco3)S(=O)(=O)c3c(C)ccc4nsnc34)cc2c1`, the inhibition was 24.1% (active).
On to `Cc1cc(C(=O)N2CCC(C)CC2)on1`, for which the inhibition is 9.58% (inactive).
Take `CCc1ccc(S(=O)(=O)Nc2ccc(-c3nc4cccnc4s3)cc2)s1`: the inhibition was 27.2% (active).
Consider `O=C(O)c1cccc(S(=O)(=O)Nc2ccc(O)c(Sc3nc4ccccc4s3)c2)c1`, for which the inhibition is 22.2% (inactive).
Take `Cc1cc(NC(=O)c2cncc(Br)c2)n(-c2ccccn2)n1`: the inhibition was 1.7% (inactive).
Consider `CCCc1cc(=O)oc2cc(C)cc(OCc3nn[nH]n3)c12`, for which the inhibition is 17.7% (inactive).
Regarding `Cn1c(=O)c2c(nc(SCCN3CCOCC3)n2Cc2ccccc2)n(C)c1=O`, the inhibition is 7.6% (inactive).
As for `C=CCN1C(=O)N/C(=C/c2ccccc2OCC(=O)Nc2ccc(F)cc2)C1=O`, the figure is 6.37% (inactive).

The term inhibition denotes the relative decrease from the control value, in per cent.
